This is an account of results in PubChem BioAssay (EPA / NIEHS).

Activity calls are given as the source filed them. The calls were made as follows: active = hit-call score of the fitted dose curve at least 0.9, where 1 is the maximum; inactive = score below 0.9.

Sequence of Myc proto-oncogene protein (Homo sapiens) (P01106 whole entry, looked up): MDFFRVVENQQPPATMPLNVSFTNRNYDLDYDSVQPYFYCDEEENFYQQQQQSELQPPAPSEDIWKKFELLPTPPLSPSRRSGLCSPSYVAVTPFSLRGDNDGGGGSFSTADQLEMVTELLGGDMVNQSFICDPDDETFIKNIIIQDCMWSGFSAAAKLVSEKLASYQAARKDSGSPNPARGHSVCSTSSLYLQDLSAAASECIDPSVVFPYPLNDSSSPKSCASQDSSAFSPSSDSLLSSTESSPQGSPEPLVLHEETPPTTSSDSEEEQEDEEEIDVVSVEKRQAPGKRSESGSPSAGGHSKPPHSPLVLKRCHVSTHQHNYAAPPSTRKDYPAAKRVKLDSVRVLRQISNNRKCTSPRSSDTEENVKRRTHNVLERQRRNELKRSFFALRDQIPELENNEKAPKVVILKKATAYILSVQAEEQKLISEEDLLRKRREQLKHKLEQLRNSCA

In the assay the target is Myc proto-oncogene protein (Homo sapiens) (UniProt P01106). Briefly: ATG_Myc_CIS: Attagene CIS-FACTORIAL HepG2 Assay for human Myelocytomatosis (Myc) Proto-Oncogene Transcription Factor (AID 2282990). As to conditions: HepG2, Attagene cis-reporter transcription factor activity; actives raise or lower the signal. As for the experimental part:
ATG_CIS is a cell-based, multiplexed-readout assay that uses HepG2, a human liver cell line, with measurements taken at 24 hours after chemical dosing in a 24-well plate.ATG_Myc_CIS is one of 52 assay component(s) measured or calculated from the ATG_CIS assay. It is designed to make measurements of mRNA induction, a form of inducible reporter, as detected with fluorescence intensity signals by Reverse transcription polymerase chain reaction (RT-PCR) and Capillary electrophoresis technology.Data from the assay component ATG_Myc_CIS was analyzed into 1 assay endpoint. This assay endpoint, ATG_Myc_CIS, was analyzed with bidirectional fitting relative to DMSO as the negative control and baseline of activity. Using a type of inducible reporter, measures of mRNA for gain or loss-of-signal activity can be used to understand the reporter gene at the transcription factor-level as they relate to the gene MYC. Furthermore, this assay endpoint can be referred to as a primary readout, because this assay has produced multiple assay endpoints where this one serves a reporter gene function. To generalize the intended target to other relatable targets, this assay endpoint is annotated to the dna binding intended target family, where the subfamily is basic helix-loop-helix leucine zipper.
Human liver HepG2 cells are transiently transfected with multiple reporter transcription units (MRTUs) in 6-well plates using FuGene 6 reagent (Roche; 3 ml FuGene/1 mg DNA). The MRTU constructs are regulated by a cis-regulating element (promoter). […] A major difference between the CIS and TRANS system is that in CIS activities of endogenous TFs are measured, whereas the TRANS assay evaluates changes in activities of exogenous, chimeric NR-Gal4 proteins. […] At the end of 24 hour incubation, total RNA was isolated using TriZol reagent (Invitrogen). The isolated RNA is then reverse-transcribed using oligo(dT) primer and Mo-MLV reverse transcriptase (Invitrogen) with DNAse I (Ambion) treatment for 30 min. The one-tenth of the produced cDNA was amplified by PCR using Taq DNA polymerase (Invitrogen) and two reporter sequence-specific primers. The PCR products were fluorescently labeled by primer extension with 6-arboxyfluorescein (6-FAM) 5'-labeled reporter sequence-specific primer (2 min at 95 C, 20 s at 68 C and 10 min at 72 C) and these products were digested with 5U of HpaI (New England Biolabs) for 2h at 37 C. The fragments were purified using Qiaquick PCR columns (Qiagen), analyzed on an ABI 3130xL genetic analyzer (Applied Biosystems) with peak positions identified by using a set of X-rhodamine (ROX)-labeled MapMarker1000 molecular weight standards (BioVentures). The raw capillary electrophoresis data was processed using Attagraph software (Attagene).
`C=CCOC(=O)C(=C)C`: the outcome was inactive. The same measure, in the same setting: then `CC(C)(C)NC(=O)[C@@H]1CN(Cc2cccnc2)CCN1C[C@@H](O)C[C@@H](Cc1ccccc1)C(=O)N[C@H]1c2ccccc2C[C@H]1O`, with “inactive”. In general, AC50 refers to the concentration at which the activity in the assay is half-maximal. Take `O=C(c1ccccc1)c1ccccc1O`: the AC50 is 135 µM (active). Take `COC(=O)/C=C\C(=O)OC`: the compound was called inactive. The same measure, in the same setting: then `Oc1cccc2ccccc12`, with “inactive”; and `COC(=O)c1ccccc1`, with “inactive”; and `COc1c2occc2cc2ccc(=O)oc12`, with “inactive”. On the same count and under the same terms, then `c1cc(N(CC2CO2)CC2CO2)ccc1Cc1ccc(N(CC2CO2)CC2CO2)cc1` (stereo not given), with “inactive”; and `CCCCOC(=O)COc1ccc(Cl)cc1Cl`, with “inactive”; and `CCC(C)(CCC(C)C)C(=O)O` (stereo not given), with “inactive”. On the same count and under the same terms, then `CCCCC(CC)COC(=O)CS` (stereo not given), with “inactive”; and `CCCC(=O)OC/C=C(\C)CCC=C(C)C`, with “inactive”.

`COCCCN`: the compound was classed as inactive.

Regarding `COc1ccc2ccccc2c1`, the compound was classed as inactive. Same read-out and setting: then `C/C=C(\C)C(=O)OCC/C=C\CC`, with “inactive”; and `CC[N+](CC)(CC(=O)Nc1c(C)cccc1C)Cc1ccccc1` (tested in a mixture with another compound), with “inactive”. With `O=C1CCCCCCCCCCCCCC1`, the AC50 was 23.6 µM (active).

Regarding `CC(C)n1c(/C=C/[C@@H](O)C[C@@H](O)CC(=O)O)c(-c2ccc(F)cc2)c2ccccc21`, the compound was called inactive. Take `CCCCCCOC(=O)CCCCCCCC(=O)OCCCCCC`: the result was inactive. On the same count and under the same terms, then `C=C(C)C(=O)OCC1CCCO1` (stereo not given), with “inactive”; and `c1ccc2c(c1)Oc1ccccc1S2`, with “inactive”. Same read-out and setting: then `Clc1ccccn1`, with “inactive”; and `CC(O)(P(=O)(O)O)P(=O)(O)O`, with “inactive”. As to `CC1=NN(c2cc(Cl)c(S(=O)(=O)O)cc2Cl)C(=O)C1N=Nc1ccc(S(=O)(=O)O)cc1` (stereo not given), the call was inactive. Same read-out and setting: then `CC(=O)CCc1ccccc1`, with “inactive”; and `OCCc1ccccn1`, with “inactive”; and `NC(N)=Nc1nc(CSCCC(N)=NS(N)(=O)=O)cs1`, with “inactive”. The same measure, in the same setting: then `CCC(C)=NO`, with “inactive”. Same read-out and setting: then `N#CCN(CC#N)CCN(CC#N)CC#N`, with “inactive”; and `F[B-](F)(F)F`, with “inactive”. `Nc1nnc(-c2ccc([N+](=O)[O-])o2)o1`: the AC50 is 12 µM (active). Consider `CC1=CCCC(C)(C)C12CCC(C)O2` (stereo not given), for which the result was inactive. Still for that read-out and setting: then `CCCCCCCCCCC1CO1` (stereo not given), with “inactive”; and `Sc1nc2ccccc2s1`, with “inactive”; and `CC1(C)S[C@@H]2[C@H](NC(=O)[C@H](N)c3ccccc3)C(=O)N2[C@H]1C(=O)O`, with “inactive”. Still for that read-out and setting: then `CC(=O)OC(C)(C)Cc1ccccc1`, with “inactive”; and `CNC[C@H](O)[C@@H](O)[C@H](O)[C@H](O)CO`, with “inactive”. As to `Oc1ccc(Cl)cc1C1CCCC1`, the AC50 was 16.6 µM (active).

Regarding `CCCCNC(N)=O`, the compound was classed as inactive. On the same count and under the same terms, then `Brc1ccc(Oc2ccc(Br)cc2)cc1`, with “inactive”.
